Reference: PubChem BioAssay (Tox21)
Records with an inconclusive call do not appear. Where a call stands in place of a potency, no number is given. Values without a mark were called inactive. Activity calls are given as the source filed them. The call rests on the fitted dose curve; in most records, active means well fitted cell-killing curve with a large enough effect in the repeat runs; inconclusive means weak or mixed curves, or effect the other way; inactive means flat fitted curve, though single readings scatter.

What was measured:
[1] = cAMP Responsive Elements (CRE) small molecule antagonists, cell-based qHTS assay: qHTS cell viability counter screen (AID 2060913); further: nearly all actives have a fitted effect of over 40% in size
Summary of the method: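 HEK293T CRE-bla, 2,000 cells/well, 18 h preincubation; cpd in DMSO + NKH477 0.25 uM final, 3 h 37 C/5% CO2; LiveBLAzer 2 h RT, then CellTiter-Glo 30 min RT, luminescence.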

[2] = cAMP Responsive Elements (CRE) small molecule agonists, cell-based qHTS assay: qHTS cell viability counter screen (AID 2060914); further: nearly all actives have a fitted effect of over 50% in size
Summary of the method: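 Luminescence read-out (CellTiter-Glo, 30 min RT) of ATP-based viability in CRE-bla HEK 293T cells, run in the same wells as the β-lactamase reporter assay after 3 h compound treatment at 37 °C.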

SMILES | Potency [1] | Potency [2] | viability change, negative = cytotoxic [1] | activity change, negative = cytotoxicity [2]
CCC(=O)OC/C=C/c1ccccc1 | inactive | inactive |  | 
CC(=O)c1ccc(O)c(C(N)=O)c1 | inactive | inactive |  | 
C/C=C/c1ccc(OC)c(OC)c1 | inactive | inactive |  | 
O=C1CCCCCN1 | inactive | inactive |  | 
OC1CCCCC1 | inactive | inactive |  | 
COc1c(N2C[C@@H]3CCCN[C@@H]3C2)c(F)cc2c(=O)c(C(=O)O)cn(C3CC3)c12 | inactive | inactive |  | 
CC(=O)/C=C/C1C(C)=CCCC1(C)C (stereo not drawn) | inactive | inactive |  | 
CC(=O)Nc1ccccc1C | inactive | inactive |  | 
N[C@@H](CS)C(=O)O | inactive | inactive |  | 
NC1CCN(c2nc3c(cc2F)c(=O)c(C(=O)O)cn3-c2ccc(F)cc2F)C1 (stereo not drawn) | inactive | inactive |  | 
Cc1ccc2c(c1)c1c3n2CCNC3CCC1 (stereo not drawn) | inactive | inactive |  | 
CC(=O)[C@]1(O)Cc2c(O)c3c(c(O)c2[C@@H](O[C@H]2C[C@H](N)[C@H](O)[C@H](C)O2)C1)C(=O)c1ccccc1C3=O | inactive | inactive |  | 
O=C(O)CONC(=O)c1ccccc1 | inactive | inactive |  | 
CCc1nccnc1CC |  |  | 0.102% [at 18.9 µM] | 11.2% [at 18.9 µM]
CCOC(=O)CC(C)=O | inactive | inactive |  | 
CCOC(=O)C(=O)c1csc(NC=O)n1 | inactive | inactive |  | 
Clc1cc(Cl)c(Cl)nc1Cl | inactive | inactive |  | 
O=C1CN(/N=C/c2ccc([N+](=O)[O-])o2)C(=O)N1 | inactive | inactive |  | 
c1ccc(CN(CC2=NCCN2)c2ccccc2)cc1 | inactive | inactive |  | 
C[C@]12CCC(=O)C=C1CC[C@@H]1[C@@H]2C(=O)C[C@@]2(C)[C@H]1CC[C@]2(O)C(=O)CO | inactive | inactive |  | 
O=c1[nH]cnc2ccccc12 | inactive | inactive |  | 
C=C(C)[C@@H]1CCC2=CCC[C@@H](C)[C@]2(C)C1 | inactive | inactive |  | 
O=C1OCc2ccccc21 | inactive | inactive |  | 
O=Cc1ccc([N+](=O)[O-])cc1 | inactive | inactive |  | 
COc1cc(C=O)ccc1OC(=O)C(C)C | inactive | inactive |  | 
CC(=O)N[C@@H](CS)C(=O)O | inactive | inactive |  | 
CCCCCCCCCCCCS(=O)(=O)Cl |  |  | 11.7% [at 18.9 µM] | 8.81% [at 18.9 µM]

SMILES | Potency [1] | Potency [2] | viability change, negative = cytotoxic [1] | activity change, negative = cytotoxicity [2]
CN1CCN(N)CC1 | inactive | inactive |  | 
CCCCC(CC)COP(=O)(OCC(CC)CCCC)OCC(CC)CCCC (stereo not drawn) | inactive | inactive |  | 
COC(=O)CC(C)=O | inactive | inactive |  | 
CCCCCCCCCCCCCCCS(=O)(=O)Oc1ccccc1 | inactive | inactive |  | 
COc1cc(C(C)C)c2c(c1)S(=O)(=O)N(COc1cc(=O)n3cccc(OCCN4CCCCC4)c3n1)C2=O |  |  | -2.74% [at 18.9 µM] | 4.87% [at 18.9 µM]
CC1=CCC2CC1C2(C)C (stereo not drawn) | inactive | inactive |  | 
CCOC(=O)c1cccnc1 | inactive | inactive |  | 
FC(F)(Cl)C(F)(Cl)Cl | inactive | inactive |  | 
CC/C=C/CCCCCCCCCCOC(C)=O | inactive | inactive |  | 
O=C(O)c1ccc(S(=O)(=O)N(Cl)Cl)cc1 | inactive | inactive |  | 
CCN1CCc2nc(N)oc2CC1 | inactive | inactive |  | 
O=Cc1ccccc1O | inactive | inactive |  | 
CCS(=O)(=O)CCn1c([N+](=O)[O-])cnc1C | inactive | inactive |  | 
COC[C@H](c1ccc(C(F)(F)F)cc1)N1CCN(C2(C)CCN(C(=O)c3c(C)ncnc3C)CC2)C[C@H]1C | inactive | inactive |  | 
COc1ccc(Cc2cnc(N)nc2N)cc1OC | inactive | inactive |  | 
CC(C)(C)OC(=O)c1cccc(N)c1 | inactive | inactive |  | 
O=C(O)c1ccco1 | inactive | inactive |  | 
CC(CO)Oc1ccccc1 (stereo not drawn) | inactive | inactive |  | 
CC(CCO)CCc1ccccc1 (stereo not drawn) | inactive | inactive |  | 
CC(Oc1cc(Cl)ccc1Cl)C(=O)O (stereo not drawn) | inactive | inactive |  | 
CN1C(CCl)Nc2cc(Cl)c(S(N)(=O)=O)cc2S1(=O)=O (stereo not drawn) | inactive | inactive |  | 
CCCCCCCCS(=O)(=O)O | inactive | inactive |  | 
CCCCC(CC)COP(=O)(O)OCC(CC)CCCC (stereo not drawn) | inactive | inactive |  | 
C=CCCCCCCCCCCC |  |  | -1.65% [at 8.39 µM] | -4.53% [at 8.39 µM]
CCCCCCCCCC(=O)O | inactive | inactive |  | 
O=P(O)(OCc1ccccc1)OCc1ccccc1 | inactive | inactive |  | 
CC(C)NCC(O)c1ccc2ccccc2c1 (stereo not drawn) | inactive | inactive |  | 
